CYP2C19 inh = inhibitors of human CYP2C19. CYP2C19 Supersomes, luciferin-H EGE luminescence, 30 min. inhibition, % at 5 µM. hit rate 21% among 96,000;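 active means CYP2C19 inhibition above a set limit at 5 µM in the primary screen, cut at about 50% in these data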;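 further: plate controls were negative control wells for no effect and 2.5 mM tranylcypromine positive control for full effect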
Target sequence (P33261 whole entry, looked up): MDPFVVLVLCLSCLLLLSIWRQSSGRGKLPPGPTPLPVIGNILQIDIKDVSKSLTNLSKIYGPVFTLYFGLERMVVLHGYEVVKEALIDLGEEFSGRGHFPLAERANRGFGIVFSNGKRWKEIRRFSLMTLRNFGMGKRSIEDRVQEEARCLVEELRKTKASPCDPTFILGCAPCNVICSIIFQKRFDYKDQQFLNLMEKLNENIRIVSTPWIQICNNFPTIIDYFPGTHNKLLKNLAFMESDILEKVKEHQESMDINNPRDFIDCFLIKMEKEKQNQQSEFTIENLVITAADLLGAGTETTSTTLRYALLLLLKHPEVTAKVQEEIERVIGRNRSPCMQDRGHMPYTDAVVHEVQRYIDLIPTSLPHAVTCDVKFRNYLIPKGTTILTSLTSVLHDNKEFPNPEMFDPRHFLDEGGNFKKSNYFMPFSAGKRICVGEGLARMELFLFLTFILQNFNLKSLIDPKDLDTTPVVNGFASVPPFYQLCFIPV
CYP2C9 act = increases human cytochrome P450 2C9 activity; P11712; recombinant CYP2C9, luciferin-H conversion, luminescence; active compounds read high; factor 1 = untreated enzyme, 0 = blocked; activation factor at 5 µM; hit rate 1.4% among 96,000;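 active means activation factor of 2 or more for CYP2C9 at a 5 µM dose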;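 further: 0 = sulfaphenazole-blocked wells and 1 = vehicle-only wells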
CYP2C19 act = increases human CYP2C19 enzyme activity; P33261; recombinant CYP2C19, luciferin-H EGE luminescence; active compounds read high; 0 = fully inhibited enzyme, 1 = untreated enzyme; activation factor at 5 µM; 96,000 tested, under 10 active;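 active means activation factor of at least 2 at 5 µM in the primary screen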;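 further: 0 = wells with 2.5 mM tranylcypromine and 1 = vehicle-only wells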
Cav3 T inh = blocks human Cav3.2 T-type calcium channel; B-score at 10 µM; Cav3.2-expressing cells, Fluo-4 calcium fluorescence FDSS; active compounds read low; O95180; hit rate 4% among 100,000; AID 449739;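 active means single-dose well whose peak fluorescence ratio is a statistical outlier from its plate by either plate-standardised score or position-corrected B-score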
CYP2C9 inhib = blocks human cytochrome P450 2C9; P11712; CYP2C9 Supersomes, luciferin-H conversion, luminescence; inhibition, % at 5 µM; hit rate 20% among 96,000; AID 777;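 active means blocking of liver enzyme CYP2C9 beyond about 50% at 5 µM, limit read from the data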
Active calls of the source: *; . = no result shown. A selection: hits, their analogues and other compounds. The true share with any hit is near 27%.

SMILES	CYP2C19 inh	CYP2C9 act	CYP2C19 act	Cav3 T inh	CYP2C9 inhib
CN(C)c1ncc(S(=O)(=O)c2ccc(Cl)cc2)c(-c2ccc(Cl)cc2Cl)n1	81*	0.6	0.2	.	38
CC(/C=C(\NC(=O)c1ccccc1)C(=O)N=Nc1c(O)[nH]c2ccc(C)cc12)=C\c1ccccc1	16	0.5	0.8	.	53*
Oc1c(C(c2cccs2)N2CCOCC2)sc2ncnn12 (stereo not drawn)	-8	1.2	1.1	0.7	-24
Cc1cc(-c2ccco2)n(-c2ccccc2)n1	18	0.9	0.8	0.32	6
CCN(CC)S(=O)(=O)c1cccc(-c2nnc(-c3ccc(C)cc3)o2)c1	16	0.8	0.8	-0.71	16
Cn1ncc(Cl)c1C(=O)Nc1cccnc1	3	0.8	1	0.5	18
CCNc1nc(NCC)nc(OCCOC(C)=O)n1	.	.	.	-0.21	.
Clc1ccc(-c2nnc(SCc3nc(-c4ccccc4)no3)o2)cc1	10	0.3	0.9	0.0014	71*
Cc1ccc(OCc2nc(-c3ccccn3)no2)cc1	41	0.7	0.6	-1.1	32
Cc1sc(NC(=O)c2ccco2)c(CN2CCN(c3ccc(F)cc3)CC2)c1C	55*	0.5	0.5	.	48
CC(C)(C)c1csc(NC(=O)Cn2cnc3ccccc3c2=O)n1	-8	0.9	1.1	.	12
COc1ccc(OC)c(C2=Nn3c(nnc3-c3cc(OC)c(OC)c(OC)c3)SC2)c1	60*	0.1	0.4	-0.66	88*
COc1ccc(-c2nnc3sc(CCN4C(=O)c5ccccc5C4=O)nn23)cc1	22	0.7	0.8	1	32
Cc1cccnc1NC(=O)COc1ccc2oc3c(c2c1)CCCC3	.	.	.	-5.6*	.
COc1ccc(/C=C2/SC(c3ccc(C)cc3)=NC2=O)cc1OC	41	0.4	0.6	-2.6	61*
COC(=O)c1ccccc1NC(NC(=O)c1ccco1)C(=O)c1ccc(C)cc1 (stereo not drawn)	18	0.4	0.8	0.029	58*
CCOC(=O)C1(S(=O)(=O)c2ccc(Cl)cc2)CCN(Cc2ccc(C)cc2)CC1	92*	0	0.1	-2.5	99*
CCOC(=O)/C(=N/Nc1ccc(Cl)cc1)S(=O)(=O)c1ccccc1	12	0.8	0.9	0.44	20
CC(C)C(OC(=O)c1cc2occc2n1C)C(=O)NCc1ccc2c(c1)OCO2 (stereo not drawn)	74*	0.1	0.3	-2.4	85*
C=C1CCN([C@@H](C)C(=O)NCc2ccc(OC)cc2)S(=O)(=O)c2ccccc21	.	.	.	-0.44	.
CC1CCN(c2nc(-c3ccco3)c3c(c2C#N)CC(C)(C)OC3)CC1	-11	0.4	1.1	0.45	56*
CS(=O)(=O)c1ccc2nc(NC3(C(F)(F)F)N=C4SCCN4C3=O)sc2c1 (stereo not drawn)	6	0.1	0.9	0.99	92*
Cc1cc(C)c2[nH]c(=O)c(C(c3nnnn3C3CCCC3)N3CCOCC3)cc2c1 (stereo not drawn)	-14	1.1	1.1	.	-10
Cc1ccc(NC(=O)c2ccc(S(=O)(=O)N3CCCC3)cc2)cc1	.	.	.	0.81	.
COCCNC(=O)C(C)OC(=O)c1cc2occc2n1C (stereo not drawn)	4	0.2	1	0.92	80*
SMILES	CYP2C19 inh	CYP2C9 act	CYP2C19 act	Cav3 T inh	CYP2C9 inhib
CCN1CCN(C(CNC(=O)c2ccc3c(c2)OCO3)c2cccnc2)CC1 (stereo not drawn)	-21	1	1.2	-0.47	3
CC(C)(C)SCCNC(=O)c1ccc(NS(C)(=O)=O)cc1	-13	0.8	1.1	0.68	20
CCc1ccc2c(CN3CCN(S(=O)(=O)c4ccc5c(c4)OCCO5)CC3)cc(=O)oc2c1	46	0.5	0.5	-1.8	53*
CCn1c(NC(=S)Nc2ccccc2)nc2ccccc21	32	0.8	0.7	-0.46	20
COc1cccc(CNCC(=O)N2C(C)CCCC2C)c1 (stereo not drawn)	49	0.9	0.5	0.26	12
O=C(CN1CCN(c2ccccn2)CC1)Nc1ccc(Oc2ccccc2)cc1	22	0.5	0.8	-2.8	53*
CCN(CC)CC(O)Cn1c2ccccc2c2ccccc21 (stereo not drawn)	9	1	0.9	0.011	1
O=C(c1ccccc1F)N1CCN(S(=O)(=O)c2ccc3c(c2)OCCO3)CC1	93*	0.5	0.1	-0.4	49
COc1cc(-c2nc(S(=O)(=O)c3ccccc3)c(N3CCOCC3)o2)cc(OC)c1OC	55*	0.1	0.5	1.7	89*
N#CCCn1ncn(-c2ccccc2)c1=S	2	0.8	1	1	16
CN(C)CCCN1C(=O)c2oc3ccccc3c(=O)c2C1c1cccs1 (stereo not drawn)	3	0.7	1	-0.48	26
CCOc1ccc(OCCOCCN2CCc3ccccc3C2)cc1	17	1	0.8	0.79	4
O=C(C1CCN(c2ccc(N3CCOCC3)nn2)CC1)N1CCN(c2ccc(F)cc2)CC1	1	1	1	0.97	4
O=C1NN(c2ccccc2)C(=O)/C1=C\c1cccc(OC(=O)c2cccs2)c1	52*	0	0.5	1.5	96*
Cc1cc(C)nc(N2CCN(c3nc(C)cc(C)n3)CC2)n1	-13	1.1	1.1	0.29	-11
Cc1nc(CS(=O)(=O)c2ccccc2)cc(Sc2ccccc2Cl)n1	47	0.5	0.5	.	49
Clc1ccc(OCCn2cnc3ccccc32)cc1	84*	0.2	0.2	-0.026	77*
CCN=C1SC(CC(=O)Nc2ccc(C(F)(F)F)cc2)C(=O)N1CC (stereo not drawn)	65*	0.8	0.4	-1.3	17
Cc1ccc2oc(=O)c3cnn(CC(=O)N4CCCc5ccccc54)c3c2c1	-2	0.4	1	1.5	55*
CCOc1cc(C2Nc3cccc4cccc(c34)N2)ccc1O	69*	0.6	0.3	0.22	38
CN(Cc1ccccc1)S(=O)(=O)c1ccc(NC(=O)C2CCCO2)cc1 (stereo not drawn)	12	0.5	0.9	-0.47	55*
O=C1CN(C(=O)COC(=O)c2ccccc2NCc2ccco2)c2ccccc2N1	56*	0.6	0.4	-3.8*	40
CCOC(=O)COc1ccccc1C1Nc2ccccc2C(=O)N1c1cccc(Cl)c1 (stereo not drawn)	64*	0.8	0.4	-2.2	17
c1ccc(SCc2nc(-c3ccncc3)no2)cc1	96*	0.2	0	1.2	83*
COc1ccccc1C(O)(C(=O)NN(C(=O)c1ccccc1)c1ccccc1C)c1cccs1 (stereo not drawn)	-20	1.1	1.2	0.4	-12
SMILES	CYP2C19 inh	CYP2C9 act	CYP2C19 act	Cav3 T inh	CYP2C9 inhib
O=C(O)CC1c2ccccc2S(=O)(=O)N1Cc1ccccc1 (stereo not drawn)	.	.	.	0.6	.
O=C(CCN1C(=O)COc2ccccc21)NCCCN1CCc2ccccc2C1	8	0.9	0.9	1	10
COC(=O)c1ccc(OC)c(CSc2nnc(-c3ccc(C(C)(C)C)cc3)o2)c1	90*	0.2	0.1	-3.8	84*
COc1ccc(NC(=O)C2CCCN2S(=O)(=O)c2ccc(C)cc2)cc1 (stereo not drawn)	74*	0.3	0.3	0.052	75*
N#CCC(CNc1ncc(C(F)(F)F)cc1Cl)OC(=O)c1cccc(C(F)(F)F)c1 (stereo not drawn)	63*	1	0.4	0.19	4
NC(=O)c1c(NC(=O)Cc2cccs2)sc2c1CCC2	44	0.4	0.6	-0.38	58*
COC(=O)CN1C(=O)C(O)(CC(=O)c2ccc(C)o2)c2ccccc21 (stereo not drawn)	-6	1	1.1	0.39	-4
COc1ccc2c(c1)c1ncn(CCc3ccccc3)c(=O)c1n2C	58*	0.1	0.4	-1.4	92*
